Some test systems named below: NCI-H23 lung; NCI-H226 lung; NCI-H322M lung; NCI-H460 lung; HOP-92 NSCLC; NCI-H522 lung; A549/ATCC NSCLC; 786-0 renal; COLO 205 colon; DU-145 prostate; K-562 leukemia; MALME-3M melanoma; MDA-MB-231 breast; RXF 393 renal; SF-268 CNS; SF-539 CNS; UACC-257 melanoma; M14 melanoma; HOP-62 NSCLC; SF-295 CNS.
Holding throughout (experiment): NCI-60 one-dose screen, 48 h (100 = growth as untreated, 0 = no growth, -100 = all killed)
Holding throughout (conditions): 10 µM unless noted

Among the data in PubChem BioAssay (NCI) are growth values, retold here.

Molecules are shown by their SMILES. Several values for one entry are separate records, joined by “and”; a condition that tells them apart may be missing. Equal entries are not always repeated. Compounds without any hit were thinned out: in the full panel of roughly 83,000, 20% have a hit.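 Interpretation: 100, growth as untreated; towards 0, rising growth inhibition; 0, no net growth; 0 to -100, cell death. Compounds scoring below 10 were considered active.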 Unmarked numbers belong to inactive results. Activity calls are given as the source filed them.

Take `O=[N+]([O-])c1c(Cl)cc(Cl)c([N+](=O)[O-])c1Cl`: the growth is 98.3% in the experiment with NCI-H23 lung; 117% in the experiment on NCI-H226 lung; 119% in the experiment on NCI-H322M lung; 95.8% in the experiment on NCI-H460 lung; 99.6% with HOP-92 NSCLC; 36.6% with NCI-H522 lung. In addition, the growth with A549/ATCC NSCLC was 108%; in the experiment with 786-0 renal, 126%; in the experiment with COLO 205 colon, 96%; with DU-145 prostate, 81.3%; with K-562 leukemia, 103%; with MALME-3M melanoma it was 175%. Also, the growth with MDA-MB-231 breast was 110%; with RXF 393 renal it was 131%; in the experiment with SF-268 CNS, 96%; in the experiment with SF-539 CNS it was 110%; with UACC-257 melanoma, 62.9%; in the experiment on M14 melanoma, 97.2%.
As for `Oc1cc(N2CC2)c(O)cc1N1CC1`, the growth in the experiment on NCI-H23 lung was -37.9% (active); with NCI-H226 lung, -16.4% (active); with NCI-H322M lung, 20.4%; with HOP-62 NSCLC, -12.8% (active); in the experiment with HOP-92 NSCLC, 5.86% (active); in the experiment with NCI-H522 lung it was -74.7% (active). Moreover, the growth was -1.9% (active) in the experiment on A549/ATCC NSCLC; 22.3% in the experiment with 786-0 renal; -72.7% (active) in the experiment on COLO 205 colon; 9.43% (active) with DU-145 prostate; 17.1% with K-562 leukemia; -89.6% (active) in the experiment on MALME-3M melanoma. Also, the growth is 96.9% with MDA-MB-231 breast; -78% (active) with RXF 393 renal; 7.87% (active) with SF-268 CNS; 15.9% in the experiment with SF-295 CNS; -12% (active) in the experiment on SF-539 CNS; -47.1% (active) in the experiment with UACC-257 melanoma. Besides, in the experiment on M14 melanoma, the growth was -50.4% (active).
For `Oc1ccc(O)c(Cl)c1`, the growth with NCI-H23 lung is 96.2% and 88.3%; with NCI-H226 lung it was 94.5% and 98.5%; in the experiment with NCI-H322M lung, 109% and 98.2%; in the experiment with HOP-62 NSCLC it was 109%; in the experiment on HOP-92 NSCLC, 87.6% and 102%; with NCI-H522 lung, -92.2% (active) and -1.35% (active). In addition, the growth was 92.5% and 111% in the experiment with A549/ATCC NSCLC; 108% and 112% in the experiment on 786-0 renal; 109% and 99.8% in the experiment on COLO 205 colon; 103% with DU-145 prostate; 89.1% and 94.8% in the experiment on K-562 leukemia; 106% and 103% in the experiment on MALME-3M melanoma. The growth in the experiment on MDA-MB-231 breast was 67.3% and 101%; in the experiment on RXF 393 renal, 93% and 113%; in the experiment on SF-268 CNS it was 96% and 100%; with SF-295 CNS, 103% and 118%; with SF-539 CNS, 84.4% and 102%; in the experiment with UACC-257 melanoma it was 88.1% and 102%. Also, the growth with M14 melanoma is 95.7% and 104%.
For the molecule `O=C(O)c1ccc(=O)[nH]c1`, the growth in the experiment on NCI-H23 lung was 88.5% and 105%; in the experiment on NCI-H226 lung, 96.3% and 89.5%; in the experiment on NCI-H322M lung, 108% and 105%; in the experiment on HOP-62 NSCLC it was 98.8% and 85.9%; in the experiment on HOP-92 NSCLC, 100%; in the experiment on NCI-H522 lung it was 101% and 99.9%. In addition, the growth with A549/ATCC NSCLC is 87.7%; in the experiment on 786-0 renal, 96.7% and 99.6%; in the experiment on COLO 205 colon it was 98.3% and 98.9%; with DU-145 prostate, 114% and 111%; with K-562 leukemia, 102% and 89.2%; in the experiment on MALME-3M melanoma, 109% and 104%. The growth was 102% and 104% in the experiment with MDA-MB-231 breast; 101% and 104% in the experiment with SF-268 CNS; 113% and 96.2% in the experiment with SF-295 CNS; 89.5% and 98.2% in the experiment on SF-539 CNS; 102% and 95.8% with M14 melanoma.
For the molecule `O=C1CCCCC1CN1CCCCC1` (configuration not stated), the growth was 99.6% in the experiment with NCI-H23 lung; 104% with NCI-H226 lung; 93% with HOP-62 NSCLC; 97.2% in the experiment on HOP-92 NSCLC; 84.3% with NCI-H522 lung; 94.9% in the experiment on A549/ATCC NSCLC. Moreover, the growth in the experiment on 786-0 renal is 106%; with DU-145 prostate it was 100%; in the experiment with K-562 leukemia it was 119%; in the experiment on MALME-3M melanoma it was 86.2%; in the experiment on MDA-MB-231 breast it was 116%; in the experiment on RXF 393 renal it was 121%. For the same molecule, the growth in the experiment on SF-268 CNS is 97.7%; with SF-295 CNS, 97.2%; in the experiment on SF-539 CNS, 97%; in the experiment on UACC-257 melanoma, 96.2%; with M14 melanoma, 109%.
Take `C[C@]12CCc3sc(Nc4ccc(F)cc4F)nc3C1=CC[C@@H]1[C@@H]2CC[C@]2(C)C(=O)CC[C@@H]12`: the growth in the experiment with NCI-H23 lung was 66.2%; in the experiment with NCI-H226 lung, 84.2%; in the experiment with HOP-62 NSCLC, 87.1%; in the experiment with HOP-92 NSCLC it was 77.1%; in the experiment with NCI-H522 lung it was 42.6%; in the experiment with A549/ATCC NSCLC, 61.7%. Further, the growth in the experiment on 786-0 renal was -27.7% (active); with COLO 205 colon it was 54.3%; with DU-145 prostate, 24%; with K-562 leukemia, 2.15% (active); in the experiment with MALME-3M melanoma it was 69.5%; in the experiment with MDA-MB-231 breast, 76.1%. The growth was 5.6% (active) in the experiment with RXF 393 renal; 70.7% with SF-268 CNS; 51% in the experiment with SF-295 CNS; 49.6% in the experiment with SF-539 CNS; 71.9% in the experiment on UACC-257 melanoma; 57.8% in the experiment on M14 melanoma.
With `CCCCS(=O)(=O)Cl`, the growth is 108% in the experiment with NCI-H23 lung; 100% in the experiment with NCI-H226 lung; 122% in the experiment with HOP-62 NSCLC; 106% in the experiment with NCI-H460 lung; 97.4% with HOP-92 NSCLC; 99.8% in the experiment with NCI-H522 lung. Moreover, the growth was 109% with A549/ATCC NSCLC; 103% in the experiment on 786-0 renal; 109% in the experiment with COLO 205 colon; 113% in the experiment on DU-145 prostate; 107% in the experiment with K-562 leukemia; 108% with MALME-3M melanoma. For the same molecule, the growth in the experiment with MDA-MB-231 breast is 111%; in the experiment with RXF 393 renal, 112%; with SF-268 CNS, 108%; in the experiment on SF-295 CNS it was 102%; in the experiment with SF-539 CNS, 99%; with UACC-257 melanoma, 110%. Besides, the growth in the experiment on M14 melanoma is 99.1%.
